# Bioassay records as filed in PubChem BioAssay.
# Most compounds without a hit are left out; they make up all but 4% or so of the library.
# KKLEB tox = counter-screen for CF NF-kB inhibitors: cytotoxicity | KKLEB CF airway cells viability, ATPlite luminescence, overnight; hits give low values; cells stimulated with P. aeruginosa culture filtrate | activity change (cytotoxicity), % at 5 µM | 360,000 tested, 0.36% active | AID 602141;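 active = corrected activity change at or below -50% at 5 µM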
# TWEAK-Fn14 inh = inhibitors of TWEAK-Fn14 interaction signaling; TWEAK-stimulated Fn14 reporter cells, luciferase luminescence, 8 h; inhibition, % at 10 µM; 360,000 tested, 2% active; AID 1159606; in the data active = inhibition above about 50%
# Peg3 prom inh = inhibitors of Peg3 promoter | HeLa PEG-Prom luciferase reporter, luminescence, overnight | inhibition, % at 20 µM | 360,000 tested, 1.7% active;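 active = inhibition of at least 50% at 20 µM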
# CF NFkB block = inhibitors of cystic fibrosis induced NF-kB; KKLEB NF-kB-GFP reporter, PAF-induced, GFP fluorescence overnight; inhibition, % at 5 µM; 360,000 tested, 0.86% active;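 active = at least 50% inhibition at 5 µM, scaled per plate between neutral and stimulator controls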;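 note: PAF is a Pseudomonas aeruginosa culture filtrate used as stimulus; plate controls were PAF-stimulated DMSO wells for no effect and unstimulated DMSO wells for full effect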
# HIF-2a inh = HIF-2a inhibition. 786-0 RCC cells HIF-2a reporter, luciferase luminescence, overnight. AID 624352. inhibition, % at 18.8 µM. 360,000 tested, 0.72% active;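 active = inhibition of the luminescence signal of 40% or more relative to plate controls, in a single-dose primary screen at 18.75 µM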
# TROY NFkB inh = TROY signaling inhibition; AID 1347056; inhibition, % at 10 µM; Q293 LMP1-TROYcd NF-kB luciferase reporter, 4 h; 360,000 tested, 0.98% active;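 active = compounds whose plate-normalised and pattern-corrected inhibition of the luciferase reporter signal at the single screening dose is 50% or more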
# Mdm2-MdmX confirm = confirmation of inhibitors of human Mdm2/MdmX interaction, set 2; shares compounds with HIF-2a inh; inhibition, % at 8 µM; 740 tested, 99% active; SaOS-2 split-luciferase Mdm2/MdmX complementation, luminescence;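 active = mean inhibition of the luminescence signal across two replicates at or above 26 percent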
# Target sequence (O15151 whole entry, looked up): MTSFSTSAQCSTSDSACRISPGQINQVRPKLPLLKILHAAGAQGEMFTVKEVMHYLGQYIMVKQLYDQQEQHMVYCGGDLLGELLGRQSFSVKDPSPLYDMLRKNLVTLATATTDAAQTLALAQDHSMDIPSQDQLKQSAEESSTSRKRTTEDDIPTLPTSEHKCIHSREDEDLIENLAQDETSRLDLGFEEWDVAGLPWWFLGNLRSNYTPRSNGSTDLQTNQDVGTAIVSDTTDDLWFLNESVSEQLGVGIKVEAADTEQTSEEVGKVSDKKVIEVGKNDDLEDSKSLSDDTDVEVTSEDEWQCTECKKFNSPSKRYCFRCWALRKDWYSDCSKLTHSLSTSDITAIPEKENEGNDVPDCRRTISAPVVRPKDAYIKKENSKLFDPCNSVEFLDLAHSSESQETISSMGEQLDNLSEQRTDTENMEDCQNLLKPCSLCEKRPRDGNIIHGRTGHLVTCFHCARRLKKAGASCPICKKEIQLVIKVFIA
# Target sequence (Q00987 whole entry, looked up): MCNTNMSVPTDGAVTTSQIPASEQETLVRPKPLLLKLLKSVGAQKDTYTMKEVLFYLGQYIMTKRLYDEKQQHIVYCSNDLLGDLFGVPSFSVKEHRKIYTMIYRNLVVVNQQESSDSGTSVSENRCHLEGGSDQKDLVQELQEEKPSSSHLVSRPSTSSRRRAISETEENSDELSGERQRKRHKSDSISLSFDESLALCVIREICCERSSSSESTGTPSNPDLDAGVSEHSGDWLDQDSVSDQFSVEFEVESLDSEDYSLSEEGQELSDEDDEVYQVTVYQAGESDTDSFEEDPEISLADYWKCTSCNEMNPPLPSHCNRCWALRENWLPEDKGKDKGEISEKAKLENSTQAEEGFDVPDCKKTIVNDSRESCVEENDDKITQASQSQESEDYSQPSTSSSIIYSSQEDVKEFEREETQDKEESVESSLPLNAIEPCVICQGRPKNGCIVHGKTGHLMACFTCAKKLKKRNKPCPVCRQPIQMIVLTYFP
# HIF-2a conf = confirmation of HIF-2a inhibitors. inhibition, % at 18.8 µM. 786-0 RCC cells, HIF-2a luciferase reporter luminescence, overnight. AID 651580. 1,800 tested, 56% active. shares compounds with HIF-2a inh;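 active = mean inhibition across four replicates of at least 40 percent at the single tested concentration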
# HIF-1a counter = HIF-1a inhibition counter-screen for HIF-2a hits; shares compounds with HIF-2a inh; MiaPaCa-2 HIF-1a luciferase reporter, desferoxamine, overnight; inhibition, % at 18.8 µM; 1,800 tested, 72% active; AID 651589;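 active = mean inhibition of the reporter signal across four replicates at the single tested dose of 50% or more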
# Starred values were filed as active, the others as inactive; / = no result shown.
SMILES,KKLEB tox,TWEAK-Fn14 inh,Peg3 prom inh,CF NFkB block,HIF-2a inh,TROY NFkB inh,HIF-2a conf,HIF-1a counter,others
FC(F)(F)c1nnc(-c2ccccc2)nc1Sc1ccc(Cl)cc1,5.1,17.7,73.8*,-13.6,61.7*,19.6,48.1*,91.1*,
Cn1nnnc1Sc1ncnc2scc(-c3cccs3)c12,/,/,/,/,/,/,/,/,Mdm2-MdmX confirm=102.7*
Cc1ccc(Nc2ccccc2)cc1,7.6,-25.8,3.4,-20.4,-8.6,-3.5,/,/,
CCc1cc(SC#N)cc(C)c1N,-7.0,35.4,13.0,-28.8,63.3*,57.4*,-14.4,-25.6,
O=C1CCCN1CCC1CCN(C2CC(=O)N(c3ccc(F)cc3)C2=O)CC1 (stereo not drawn),9.3,7.6,9.8,15.9,1.5,0.6,/,/,
CCOC(=O)N1CCN(C(=O)COC(=O)c2cc(Cl)cc(Cl)c2)CC1,4.6,-17.3,-9.7,3.2,6.2,-8.1,/,/,
CN1C(=O)CSc2ccc(NC(=O)N3CCN(c4ccccn4)CC3)cc21,-1.1,33.5,1.1,-55.8,7.9,13.4,/,/,
Cn1cc(/C=C/c2cc[n+](C)cc2)c2cc(F)ccc21,12.1,-0.8,18.8,-79.0,12.4,22.8,/,/,
O=S(=O)(CCSc1nc2ccccc2s1)c1nc2ccccc2s1,-43.3,82.5*,57.7*,73.2*,56.6*,69.3*,25.0,69.3*,Mdm2-MdmX confirm=103.0*
COC(=O)CCS(=O)(=O)c1nc(-c2ccccc2)cc(C(F)(F)F)n1,-60.0*,90.5*,107.1*,87.0*,87.6*,12.2,98.6*,107.0*,Mdm2-MdmX confirm=103.2*
CSc1ccc(/C=N/NC(=O)c2ccc(C)c(C)c2)cc1,8.3,-7.1,-85.9,-19.3,-146.8,-63.9,/,/,
Cn1cc(C(C[N+](=O)[O-])c2ccccc2)c2ccccc21 (stereo not drawn),-6.7,33.1,26.8,3.3,95.7*,1.3,4.5,28.8,
Cn1nnnc1Sc1ncnc2scc(-c3cc4ccccc4o3)c12,-85.5*,103.0*,100.3*,82.8*,97.0*,75.8*,96.2*,107.1*,Mdm2-MdmX confirm=103.2*
COc1cccc(N2[C@@H](CC(C)=O)c3ccc(/C=C/C(C)=O)cc3S2(=O)=O)c1,2.4,22.5,99.8*,-25.8,44.7*,-4.7,12.0,32.5,
CC1CCC(C(C)C)C(OC(=O)COC(=O)c2cc(O)ccc2N)C1 (stereo not drawn),2.6,20.8,20.4,15.6,0.0,0.8,/,/,
O=C(CCCN1C(=O)S/C(=C\c2ccccc2)C1=O)NNC(=O)c1ccccc1O,-4.8,34.6,18.0,13.5,90.5*,23.9,89.6*,97.2*,
c1ccc(-c2cc3c(N4CCN(c5ccccc5)CC4)ncnc3s2)cc1,9.6,42.5,4.3,8.4,-52.9,27.0,/,/,
Cc1nc2cc(-c3ccccc3)nn2c(C)c1CCC(=O)NCc1ccco1,0.2,28.6,-59.1,1.6,68.9*,-6.1,79.3*,37.3,
Oc1oc(-c2ccc(Br)cc2)nc1/C=N/c1ccccn1,7.1,-27.5,-119.4,1.5,-203.0,-65.3,/,/,
CCCCCCCCC[n+]1cccc2c3ccccc3ccc21,-30.5,32.5,113.5*,23.7,-44.9,44.5,/,/,Mdm2-MdmX confirm=101.0*
Cc1ccn(C)c(=N)c1,1.2,5.4,-0.1,3.7,10.0,10.0,/,/,
Cc1cccc(NC(=S)NCCSc2ccc(Cl)cc2)c1,-2.9,-13.5,13.8,16.5,-30.4,36.6,/,/,
COc1ccc(NC(=O)CCS(=O)(=O)c2ccccc2Cl)cc1S(=O)(=O)Nc1ccc(Cl)cc1,-9.3,-1.7,28.1,-9.9,43.8*,35.4,17.0,67.7*,
CC(=O)Nc1ccc(NC(=O)c2cccc3c2-c2ccccc2C3=O)cc1,-8.7,1.4,7.3,-22.3,17.5,0.4,/,/,
CC(=O)Nc1ccc(NC2=C(Cl)C(=O)c3ccccc3C2=O)cc1,/,/,/,/,/,/,/,/,Mdm2-MdmX confirm=103.2*
SMILES,KKLEB tox,TWEAK-Fn14 inh,Peg3 prom inh,CF NFkB block,HIF-2a inh,TROY NFkB inh,HIF-2a conf,HIF-1a counter,others
N#C/C(=C/c1cccc(O)c1)C(=O)NCc1ccc(Cl)cc1,-9.4,18.9,-11.1,19.2,77.2*,-1.6,29.9,45.9,
O=C1CCCCCN1Sc1ccccc1,-5.0,5.0,14.3,12.4,44.3*,9.9,30.8,8.4,
C=C(C(=O)c1ccccc1)C(C(=C)C(=O)c1ccccc1)c1ccc(OC)cc1,-18.6,93.3*,104.6*,35.9,60.6*,6.4,59.3*,103.4*,Mdm2-MdmX confirm=103.2*
O=C1C(=C(c2ccccc2)N2CCOCC2)Cc2ccccc21,-6.6,97.1*,108.5*,90.8*,91.1*,33.6,97.6*,105.0*,
CCOC(=O)C1=CN(Cc2cccc(F)c2)S(=O)(=O)N(CC)C1c1ccc(C(F)(F)F)cc1 (stereo not drawn),4.1,17.6,7.9,-2.9,11.7,5.5,/,/,
Cc1onc(-c2ccccc2)c1C(=O)Nc1ncc([N+](=O)[O-])s1,-22.7,35.1,33.8,46.9,-22.3,48.1,/,/,
COc1cccc(/C=N/n2cnc3cc(C)c(C)cc32)c1OC,-4.6,-32.9,-158.5,0.0,-216.2,-44.9,/,/,
CC(C)(C)c1ccc(C(=O)N/C(N)=N/c2nc3ccccc3o2)cc1,-2.0,23.8,-0.5,1.4,-13.1,9.5,/,/,
Cn1ccnc1CC(C)(O)c1ccccc1 (stereo not drawn),-8.5,5.7,-2.1,8.0,13.9,-2.1,/,/,
C=C1CCc2c([nH]c3ccc(OCC(C)C)cc23)C1=O,-21.4,2.1,103.1*,29.4,95.9*,-17.4,-5.7,66.7*,
CC1C/C(=C/c2ccccn2)C(=O)/C(=C/c2ccccn2)C1 (stereo not drawn),-62.3*,64.5*,100.3*,85.7*,93.9*,2.7,/,/,Mdm2-MdmX confirm=102.7*
Cc1ccc(C)c(N2CCN(C(=O)Cn3ncc4c([nH]c5ccc(C)cc54)c3=O)CC2)c1,0.8,-40.1,14.8,2.1,2.1,8.3,/,/,
COc1cc(OCc2ccccc2)c(C(=O)/C=C/c2ccc3c(c2)OCO3)c(OC)c1OC,-3.6,27.0,39.4,11.7,51.5*,-14.2,40.1*,53.2*,
COC(=O)c1c(NC(=O)c2nc3ccccc3s2)sc2c1CC(C)(C)NC2(C)C,-31.7,-68.4,104.5*,33.7,23.3,-8.7,/,/,Mdm2-MdmX confirm=92.7*
COc1cc(CC(NC(C)=O)C(=O)NC2CCN(C(=O)Nc3ccccc3C)CC2)cc(OC)c1 (stereo not drawn),2.2,30.9,-17.2,3.4,10.4,-4.4,/,/,
CC(C)C(=O)N1CCN(c2ccc(NC(=O)c3ccc([N+](=O)[O-])o3)cc2)CC1,-46.7,-6.9,111.6*,90.1*,88.6*,3.7,54.4*,98.5*,
CCOC(=O)Cc1c(C)nc2c(C#N)c[nH]n2c1=O,-12.5,1.5,11.2,-0.4,-5.4,-3.2,/,/,
